# Measured values published in PubChem BioAssay (NCATS).
# Where “and” joins values, the source holds several entries; their conditions need not be identical. Identical values can stand only once. Records with an inconclusive call do not appear. Entries that show only a call come without a potency. Calls of active or inactive are those of the source. Calls follow the shape of the full dose curve; tested in HEK293 reporter line.
# Experiment: qHTS for Inhibitors of the Functional Ribonucleoprotein Complex (vRNP) of Lassa (LASV) Arenavirus: Viability assay - alamar blue signal for LASV Primary Screen (AID 1347083)
# Details: cell viability, alamar blue fluorescence (LASV minigenome counter-screen); series mostly up to 57.5 µM
# Also: nearly all actives have a fitted effect of over 80% in size.
# Potency is read from the fitted curve at half-maximal effect.
row,SMILES,Potency
1,CC1(C)S[C@@H]2[C@H](NC(=O)Cc3ccccc3)C(=O)N2[C@H]1C(=O)O (tested in a mixture with another compound),inactive
2,CCOc1ccc2ccccc2c1C(=O)N[C@@H]1C(=O)N2[C@@H]1SC(C)(C)[C@@H]2C(=O)O,inactive
3,O=C(O)c1cn(C2CC2)c2cc(N3CCNCC3)c(F)cc2c1=O,inactive
4,CN(C)CCC[C@@]1(c2ccc(F)cc2)OCc2cc(C#N)ccc21,inactive
5,Clc1ccc(C(c2ccccc2Cl)C(Cl)Cl)cc1 (stereo unspecified),inactive
6,CN1CCc2cccc3c2[C@H]1Cc1ccc(O)c(O)c1-3,inactive
7,CCCNCC(O)COc1ccccc1C(=O)CCc1ccccc1 (stereo unspecified),inactive
8,C[n+]1ccccc1/C=N/O,inactive
9,CC(C)(C#N)c1cc(Cn2cncn2)cc(C(C)(C)C#N)c1,inactive
10,Oc1cn2c(n1)Nc1ccc(Cl)c(Cl)c1C2,inactive
11,CNCC[C@@H](Oc1ccccc1C)c1ccccc1,inactive
12,NS(=O)(=O)c1cc2c(cc1Cl)NC=NS2(=O)=O,inactive
13,COc1cc2c(cc1OC)C(=O)C(CC1CCN(Cc3ccccc3)CC1)C2 (stereo unspecified),inactive
14,O=C(CCCCCCC(=O)Nc1ccccc1)NO,8.91 µM (active) and 7.69 µM (active)
15,Cc1ccc(S(=O)(=O)NC(=O)NN2CCCCCC2)cc1,inactive
16,O=c1n(CCCN2CCN(c3cccc(Cl)c3)CC2)nc2ccccn12,inactive
17,C[C@@H]1CC(=O)NN=C1c1ccc(NN=C(C#N)C#N)cc1,inactive
18,NC(=O)C(c1ccccc1)(c1ccccc1)[C@@H]1CCN(CCc2ccc3c(c2)CCO3)C1,inactive
19,CCCCCOC(=O)Nc1nc(=O)n([C@@H]2O[C@H](C)[C@@H](O)[C@H]2O)cc1F,inactive

row,SMILES,Potency
1,C=C(c1ccc(C(=O)O)cc1)c1cc2c(cc1C)C(C)(C)CCC2(C)C,inactive
2,Cc1[nH]cnc1CN1CCc2c(c3ccccc3n2C)C1=O,inactive
3,O[C@@H](c1cc(C(F)(F)F)nc2c(C(F)(F)F)cccc12)[C@H]1CCCCN1,inactive
4,CC(C)Nc1cccnc1N1CCN(C(=O)c2cc3cc(NS(C)(=O)=O)ccc3[nH]2)CC1,inactive
5,NS(=O)(=O)Cc1noc2ccccc12,inactive
6,CNCCc1ccccn1,inactive
7,O=C(O)CCNC(=O)c1ccc(N=Nc2ccc(O)c(C(=O)O)c2)cc1,inactive
8,COc1ccccc1OCCNCC(O)COc1cccc2[nH]c3ccccc3c12 (stereo unspecified),inactive
9,Clc1ccc2c(c1)C(N1CCNCC1)=Nc1ccccc1O2,inactive
10,CC/C=C(\C(=O)N[C@@H]1C(=O)N2C(C(=O)OCOC(=O)C(C)(C)C)=C(COC(N)=O)CS[C@H]12)c1csc(N)n1,inactive
11,COc1cc(Cc2cnc(N)nc2N)cc(OC)c1OC,inactive
12,Cc1cn([C@H]2C=C[C@@H](CO)O2)c(=O)[nH]c1=O,inactive
13,NNc1nncc2ccccc12,inactive
14,CCCCN1C[C@H](O)[C@@H](O)[C@H](O)[C@H]1CO,inactive
15,CC(C)NCC(O)c1ccc(O)c(O)c1 (stereo unspecified),inactive
16,CN(C)CCOC(c1ccc(Cl)cc1)c1ccccn1 (stereo unspecified),inactive
17,CCCCNC(=O)NS(=O)(=O)c1ccc(C)cc1,inactive
18,CC[N+](C)(C)c1cccc(O)c1,inactive
19,CC(C)C1CCC(C(=O)N[C@H](Cc2ccccc2)C(=O)O)CC1 (stereo partly specified),inactive

# Experiment: qHTS for Inhibitors of the Functional Ribonucleoprotein Complex (vRNP) of Lymphocytic Choriomeningitis Arenaviruses (LCMV): Viability assay - alamar blue signal for LCMV Primary Screen (AID 1347085)
# Details: alamar blue viability counter-screen, LCMV vRNP screen cells; series mostly up to 57.5 µM
row,SMILES,Potency
1,CC1(C)S[C@@H]2[C@H](NC(=O)Cc3ccccc3)C(=O)N2[C@H]1C(=O)O (tested in a mixture with another compound),inactive
2,CCOc1ccc2ccccc2c1C(=O)N[C@@H]1C(=O)N2[C@@H]1SC(C)(C)[C@@H]2C(=O)O,inactive
3,O=C(O)c1cn(C2CC2)c2cc(N3CCNCC3)c(F)cc2c1=O,inactive
4,CN(C)CCC[C@@]1(c2ccc(F)cc2)OCc2cc(C#N)ccc21,inactive
5,Clc1ccc(C(c2ccccc2Cl)C(Cl)Cl)cc1 (stereo unspecified),inactive
6,CN1CCc2cccc3c2[C@H]1Cc1ccc(O)c(O)c1-3,inactive
7,CCCNCC(O)COc1ccccc1C(=O)CCc1ccccc1 (stereo unspecified),inactive
8,C[n+]1ccccc1/C=N/O,inactive
9,CC(C)(C#N)c1cc(Cn2cncn2)cc(C(C)(C)C#N)c1,inactive
10,Oc1cn2c(n1)Nc1ccc(Cl)c(Cl)c1C2,inactive
11,CNCC[C@@H](Oc1ccccc1C)c1ccccc1,inactive
12,NS(=O)(=O)c1cc2c(cc1Cl)NC=NS2(=O)=O,inactive
13,COc1cc2c(cc1OC)C(=O)C(CC1CCN(Cc3ccccc3)CC1)C2 (stereo unspecified),inactive
14,O=C(CCCCCCC(=O)Nc1ccccc1)NO,7.69 µM (active)
15,Cc1ccc(S(=O)(=O)NC(=O)NN2CCCCCC2)cc1,inactive
16,O=c1n(CCCN2CCN(c3cccc(Cl)c3)CC2)nc2ccccn12,inactive
17,C[C@@H]1CC(=O)NN=C1c1ccc(NN=C(C#N)C#N)cc1,inactive
18,NC(=O)C(c1ccccc1)(c1ccccc1)[C@@H]1CCN(CCc2ccc3c(c2)CCO3)C1,inactive
19,CCCCCOC(=O)Nc1nc(=O)n([C@@H]2O[C@H](C)[C@@H](O)[C@H]2O)cc1F,inactive

row,SMILES,Potency
1,C=C(c1ccc(C(=O)O)cc1)c1cc2c(cc1C)C(C)(C)CCC2(C)C,inactive
2,Cc1[nH]cnc1CN1CCc2c(c3ccccc3n2C)C1=O,inactive
3,O[C@@H](c1cc(C(F)(F)F)nc2c(C(F)(F)F)cccc12)[C@H]1CCCCN1,inactive
4,CC(C)Nc1cccnc1N1CCN(C(=O)c2cc3cc(NS(C)(=O)=O)ccc3[nH]2)CC1,inactive
5,NS(=O)(=O)Cc1noc2ccccc12,inactive
6,CNCCc1ccccn1,inactive
7,O=C(O)CCNC(=O)c1ccc(N=Nc2ccc(O)c(C(=O)O)c2)cc1,inactive
8,COc1ccccc1OCCNCC(O)COc1cccc2[nH]c3ccccc3c12 (stereo unspecified),inactive
9,Clc1ccc2c(c1)C(N1CCNCC1)=Nc1ccccc1O2,inactive
10,CC/C=C(\C(=O)N[C@@H]1C(=O)N2C(C(=O)OCOC(=O)C(C)(C)C)=C(COC(N)=O)CS[C@H]12)c1csc(N)n1,inactive
11,COc1cc(Cc2cnc(N)nc2N)cc(OC)c1OC,inactive
12,Cc1cn([C@H]2C=C[C@@H](CO)O2)c(=O)[nH]c1=O,inactive
13,NNc1nncc2ccccc12,inactive
14,CCCCN1C[C@H](O)[C@@H](O)[C@H](O)[C@H]1CO,inactive
15,CC(C)NCC(O)c1ccc(O)c(O)c1 (stereo unspecified),inactive
16,CN(C)CCOC(c1ccc(Cl)cc1)c1ccccn1 (stereo unspecified),inactive
17,CCCCNC(=O)NS(=O)(=O)c1ccc(C)cc1,inactive
18,CC[N+](C)(C)c1cccc(O)c1,inactive
19,CC(C)C1CCC(C(=O)N[C@H](Cc2ccccc2)C(=O)O)CC1 (stereo partly specified),inactive
